Compound activity from PubChem BioAssay.
In the library only some 1.7% were active in any assay of this set; here they are far more common.
TRPML1 inh – human mucolipin-1 channel inhibition; TRPML1-inducible cells, Ca2+ dye fluorescence, FDSS; active compounds read low; inhibition of EC80 agonist-evoked calcium signal; 390,000 compounds, 0.02% hits; Q9GZU1; AID 624415; activity change, negative = inhibition, % (test concentration not listed); in the data active = activity change below about -50%; inconclusive = between about -30% and that limit;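 also: stimulus is agonist 54-4 at its EC80 concentration; % is scaled to controls: 0 for no effect and ±100 for the full control effect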
Target sequence (Q9GZU1 whole entry, looked up): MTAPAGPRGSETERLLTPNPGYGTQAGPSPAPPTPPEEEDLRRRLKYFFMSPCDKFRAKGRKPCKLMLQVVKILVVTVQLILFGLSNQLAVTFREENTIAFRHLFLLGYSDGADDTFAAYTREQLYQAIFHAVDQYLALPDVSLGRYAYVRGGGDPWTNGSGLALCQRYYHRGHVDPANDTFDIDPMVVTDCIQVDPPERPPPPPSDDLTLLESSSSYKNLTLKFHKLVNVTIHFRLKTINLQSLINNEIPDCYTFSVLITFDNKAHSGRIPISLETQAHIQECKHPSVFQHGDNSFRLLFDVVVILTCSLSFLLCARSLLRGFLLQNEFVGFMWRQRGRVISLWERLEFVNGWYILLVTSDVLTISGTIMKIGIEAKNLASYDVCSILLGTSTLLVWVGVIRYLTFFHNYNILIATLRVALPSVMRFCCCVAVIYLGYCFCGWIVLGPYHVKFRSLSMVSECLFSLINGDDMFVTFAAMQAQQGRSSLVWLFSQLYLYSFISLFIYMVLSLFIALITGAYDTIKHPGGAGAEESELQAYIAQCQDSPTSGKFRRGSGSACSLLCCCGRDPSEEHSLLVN
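TRPML1-DL cells, Tet-induced overnight (~16 h, 37 °C) at 1,500 cells/well, were loaded with Ca8 no-wash dye plus quencher for 45-90 min at room temperature. Compounds were pinned during FDSS kinetic reading; agonist 54-4 at EC80 (4 uM final) then added.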
TRPML1 agonist – agonists of human TRPML1 channel; Q9GZU1; TRPML1-expressing cells, Ca2+ dye fluorescence, FDSS; activation, % (no concentration beside the values); 410,000 compounds, 0.12% hits; in the data active = activation above about 50%; inconclusive = mostly about 30% to 49%; also: 0% is about no effect
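Tetracycline-induced TRPML1-DL cells are seeded and incubated overnight before loading with a no-wash Ca2+ dye and quencher. Agonist activity is taken from the 110 s fluorescence read following compound pin-transfer on an FDSS, before EC80 54-4 challenge.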
hERG WT inh – inhibitors of human wildtype KCNH2 potassium channel. Q12809. U2OS, BacMam KCNH2, thallium flux FluxOr; active compounds read low. activity change, % at 1.84 µM. 340,000 compounds, 0.37% hits;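 active = maximum activity change below -70%; inconclusive = maximum activity change between -70% and -50%; inactive = maximum activity change above -50%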; also: % is scaled to controls: 0 for no effect and ±100 for the full control effect
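U2OS cells were transduced with wild-type KCNH2 virus (2.03 x 10^8 / mL) for 4 h at room temperature, then cultured overnight at 37 C. Thallium flux was read with FluxOr dye. Rate constants were normalized to DMSO controls.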
TRHR PAM – TRH receptor (human) allosteric enhancement. TRHR cells, fluo-8 calcium fluorescence, EC20 TRH enhancement. enhancement, % at 2 µM. 360,000 compounds, 0.66% hits. AID 493056; in the data active = enhancement above about 30%; also: 0% is about no effect
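TRHR-expressing cells loaded with fluo-8 calcium dye were read kinetically (ex 480/em 530) during compound addition, then stimulated with an EC20 of TRH (10 nM final). Enhancement of the Gq-mediated intracellular calcium response was scored.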
TRHR agonist – agonists of human TRH receptor; P34981; AID 493084; activation, % at 2 µM; 360,000 compounds, 0.18% hits; TRHR cells, calcium flux fluo-8, FDSS agonist mode; in the data active = activation above about 30%; also: 0% is about no effect
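TRHR-expressing cells loaded with fluo-8 calcium dye; 23 nL library compound pin-transferred, kinetic FDSS fluorescence (Ex 480/Em 530) recorded about 180 s for agonist-induced calcium release, before a 10 nM TRH EC20 addition for potentiator mode.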
KCNH2 3.1 block – KCNH2 3.1 (human) potassium channel inhibition; U2OS KCNH2 3.1, thallium flux FluxOr; active compounds read low; activity change, % (tested at about 1.8 µM); 340,000 compounds, 0.95% hits; AID 720553;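 active = maximum activity change below -70%; inconclusive = maximum activity change from -70% to -50%; inactive = maximum activity change above -50%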;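 also: thallium influx rate constant from kinetic fluorescence after stimulation buffer; % is scaled to controls: 0 for no effect and ±100 for the full control effect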
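Thallium flux via FluxOr fluorescence (Red40 quencher, 45 min loading) in U2OS cells virally expressing the KCNH2 3.1 isoform (1.77 x 10^8 /mL virus, overnight at 37 C). Rate constants from 2-min kinetic reads post-stimulation, normalised to positive and negative controls.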
The depositor's hits bear a star; i = inactive; ? = inconclusive; . = not tested or not shown.

SMILES | TRPML1 inh | TRPML1 agonist | hERG WT inh | TRHR PAM | TRHR agonist | KCNH2 3.1 block
Cc1cc(O)c(C(c2ccc(Cl)cc2)N2CCN(c3ccccc3)CC2)c(=O)n1Cc1ccco1 (centres undefined) | 10 | 0 | . | -1 | 0 | .
Cc1cc(C)nc(NC(=O)CSc2nc3ccccc3s2)n1 | -8 | 1 | -3 | 4 | 0 | 2
O=C1S/C(=C\c2ccc(N3CCOCC3)o2)C(=O)N1c1ccccc1 | -5 | 57* | -5 | 9 | 63* | 2
Cc1ccc(C)c(NC(=O)CCC(=O)NNS(=O)(=O)c2ccc(Cl)cc2)c1 | 6 | 2 | 4 | 1 | 0 | -2
COc1ccc(-c2[nH]ncc2CN2CCCN(c3ccccc3)CC2)c(F)c1 | 0 | 0 | -1 | -4 | 1 | 14
CCCS(=O)(=O)NC(=O)C1(C)CCCN(C(=O)c2cc(-c3cccs3)oc2C)C1 (centres undefined) | -8 | 1 | . | . | . | .
CCOC(=O)C1(C)CCCN(C(=O)c2cccc3ccccc23)C1 (centres undefined) | . | -1 | . | . | . | .
COc1cc(OC)cc(C(=O)Nc2cccc(-c3ccc(N4CCOCC4)nn3)c2)c1 | -5 | 0 | 7 | -5 | 0 | -6
COC(=O)C1C(O)=C(C(C)=Nc2cccc3ccccc23)C(=O)CC1(C)C (centres undefined) | 29 | 0 | 6 | -3 | 0 | 10
Clc1ccc(C2=Nn3c(nnc3-c3n[nH]c4c3CCC4)SC2)cc1Cl | 9 | 1 | -6 | 35* | 0 | 4
Cc1ccc(N2CCN(C(=O)c3ccccc3NC(=O)c3ccccc3C(=O)O)CC2)cc1 | -1 | 0 | -72* | 4 | 0 | -9
CCCN(CCC)CC(O)COc1ccc([N+](=O)[O-])cc1 (centres undefined) | 6 | 2 | -75* | 0 | 0 | ?
O=C(COc1ccc(Cl)cc1)NCCS(=O)(=O)N1CCN(c2ccccc2F)CC1 | 8 | 2 | 20 | 6 | 1 | 1
CN(C)S(=O)(=O)c1ccc(Cl)c(NC(=O)CN2CCN(Cc3ccc4c(c3)OCO4)CC2)c1 | -10 | -1 | 10 | -3 | -2 | 4
COc1ccc(-c2cn[nH]c2C)cc1 | -7 | 2 | -3 | 31* | -1 | 14
Cc1cccc(Nc2nc(N)nc(CN3CCN(Cc4ccc5c(c4)OCO5)CC3)n2)c1 | 29 | -1 | -26 | -5 | 0 | -110*
Cc1ccc(S(=O)(=O)/N=C2\C=C(Nc3cccc(C(=O)O)c3)C(=O)c3ccccc32)cc1 | 19 | 8 | 2 | 0 | 0 | 7
COc1cc(-c2ccno2)ccc1S(=O)(=O)N1CCN(c2cc(C)ccc2C)CC1 | 23 | 0 | . | 4 | 0 | .
CCCCC(CC)C(=O)Nc1cc(C(=O)NCCC)ccc1N1CCC2(CC1)CC(c1cccc(Br)c1)=NO2 (centres undefined) | 2 | -1 | -84* | 0 | 0 | ?
Cc1ccc(S(=O)(=O)NC(=O)C2(C)CCN2C(=O)Cc2cccs2)nc1 (centres undefined) | . | 0 | . | . | . | .
COC(=O)C1=C(C)N(Cc2ccccc2)C(=NCCc2cccnc2)N[C@H]1c1ccccc1 | 22 | 0 | 19 | 10 | 1 | -40
CCN1CCN(P2(=O)C=C(c3ccccc3)OC(c3ccccc3)=C2)CC1 | 0 | 0 | -123* | 3 | 3 | -90*
O=C(CN1CCN(c2cnn(-c3ccccc3)c(=O)c2Cl)CC1)NC1CCS(=O)(=O)C1 (centres undefined) | 9 | 1 | -6 | -8 | -1 | -7
Cc1ccccc1N(C(=O)c1csnn1)C(C(=O)NC1CCCCC1)c1ccncc1 (centres undefined) | 6 | -1 | -5 | 32* | -1 | 8
O=[N+]([O-])c1cccc(OCCN2CCC(Cc3ccccc3)CC2)c1 | 4 | 0 | 5 | -6 | 2 | -70*
SMILES | TRPML1 inh | TRPML1 agonist | hERG WT inh | TRHR PAM | TRHR agonist | KCNH2 3.1 block
CN(C(=O)c1cc(S(=O)(=O)N2CCOCC2)cs1)c1ccccc1 | -16 | 1 | 5 | 5 | -1 | -17
CCCCCCn1c(=O)[nH]c2c(c1=O)CCC2 | -18 | 1 | 4 | 11 | 0 | -2
CCCn1c(N)c(N(CCOC)C(=O)COC(=O)c2ccccc2NCCO)c(=O)[nH]c1=O | 77 | -1 | -6 | 10 | -1 | -192*
C#CCCc1cocc1/C=[N+](\[O-])c1ccc(C(=O)OCC)cc1 | 0 | 0 | 10 | -1 | 1 | 24
Cc1ccc2oc(=O)n(CC(=O)OCCC(C)C)c2c1 | 7 | 2 | 8 | 35* | -1 | 3
Cc1cc(S(=O)(=O)Nc2cccnc2)c(C)s1 | 5 | 0 | 3 | 6 | 1 | -72*
CCOC(=O)/C(C#N)=C1/C=CN(Cc2ccccc2)C=N1 | 0 | -1 | -249* | -4 | 0 | 7
CCOC(=O)C1(CC2CC2)CCN(Cc2ccc(C(=O)OC)cc2)CC1 | 27 | 1 | 38 | 2 | 1 | -35
CCOc1ccc(CNC(=O)c2cc3c(=O)oc4ccc(C)cc4c3s2)cc1 | -8 | -1 | . | -1 | 0 | .
COC(=O)c1c(NC(=O)C2CC=CCC2C(=O)O)sc2c1CCCCC2 (centres undefined) | -2 | -1 | 8 | 31* | 0 | -5
CCCN(c1ccccc1F)S(=O)(=O)c1c[nH]c(C(=O)OC)c1 | 21 | 0 | -6 | 14 | -1 | -4
CCNC(=O)C1(C)CCCN(C(=O)C2(c3ccc(Cl)cc3)CCCC2)C1 (centres undefined) | . | -1 | . | . | . | .
O=C(Oc1ccc(Br)cc1C(=S)N1CCOCC1)c1ccc([N+](=O)[O-])cc1[N+](=O)[O-] | -3 | -2 | -13 | 36* | 0 | -8
Cc1ccc2c(c1)N(CC(=O)NC1CCCC1)C(=O)c1cccnc1O2 | 4 | 0 | -3 | -2 | 0 | 1
CC(CCn1cccn1)NC(=O)c1cc(COc2ccc(F)cc2F)on1 (centres undefined) | 14 | 1 | -2 | 35* | 0 | 11
COc1ccc(/C=C/C(=O)N2CCCc3ccccc32)c(OC)c1 | 4 | 2 | -79* | 5 | -1 | 8
COc1ccc(N(Cc2ccccc2)C(=O)c2nc(S(C)(=O)=O)ncc2Cl)cc1 | -13 | 6 | . | -25 | 1 | .
Cc1cc(C)nc(/N=C(\N)Nc2ccc(OCCC(C)C)cc2)n1 | -15 | 97* | 42 | -20 | 27 | -82*
CCOC(=O)[C@@H](C)N(C(=O)OC(C)(C)C)S(=O)(=O)N(Cc1ccccc1)[C@H](C(=O)OC)C(C)C | 19 | -1 | -4 | . | . | -8
CCCCCCCCCCOC(=O)Cn1c(COc2ccccc2C)[n+](C)c2ccccc21 | 47 | 0 | ? | -7 | 1 | -81*
COc1ccc(C2=NN(C(=O)CCCC(=O)O)C(c3cn(-c4ccccc4)nc3-c3ccccc3)C2)cc1 (centres undefined) | 7 | 1 | 11 | 3 | 0 | 13
